Inconclusive results are not listed. The source made the active and inactive calls. The call rests on the fitted dose curve; in most records, active means well fitted inhibition curve with a large enough effect; inconclusive means small, poorly fitted or top-dose-only effect; inactive means no such curve, though single readings can be large or run the other way.
Potency means the concentration at half of the fitted maximal effect.

Cytochrome P450 2C19 (Homo sapiens), sequence (P33261 whole entry, looked up): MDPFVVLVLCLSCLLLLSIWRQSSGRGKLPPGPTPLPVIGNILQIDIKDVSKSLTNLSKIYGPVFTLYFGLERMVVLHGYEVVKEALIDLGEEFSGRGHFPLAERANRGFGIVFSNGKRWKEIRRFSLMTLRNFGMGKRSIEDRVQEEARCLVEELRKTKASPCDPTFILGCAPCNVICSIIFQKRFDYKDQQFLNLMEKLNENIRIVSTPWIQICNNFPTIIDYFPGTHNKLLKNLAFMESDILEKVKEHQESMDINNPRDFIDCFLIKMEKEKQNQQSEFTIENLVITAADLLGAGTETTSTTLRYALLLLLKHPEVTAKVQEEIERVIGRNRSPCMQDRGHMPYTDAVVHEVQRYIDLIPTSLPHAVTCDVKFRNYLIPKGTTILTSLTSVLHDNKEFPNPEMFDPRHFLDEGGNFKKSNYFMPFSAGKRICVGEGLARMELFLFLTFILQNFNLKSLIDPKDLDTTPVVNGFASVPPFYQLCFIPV

The test concerns the target Cytochrome P450 2C19 (Homo sapiens) (UniProt P33261). The test can be described thus: qHTS Assay for Inhibitors and Substrates of Cytochrome P450 2C19 (AID 899). Further: nearly all actives have a fitted effect of over 60% in size. To be noted: recombinant CYP2C19, luciferin-H EGE luminescence; series mostly up to 57.1 µM. As for the experimental part:
NIH Molecular Libraries Screening Centers Network [MLSCN]
NIH Chemical Genomics Center [NCGC]
The P450 gene superfamily is involved in the metabolism and clearance of xenobiotics. This assay used human CYP2C19 to measure the hydroxylation of ethylene glycol ester of 6' deoxyluciferin (Luciferin-H EGE; […]) to luciferin. The luciferin is then measured by luminescence after the addition of a luciferase detection reagent. Luciferin-H EGE concentration in the assay was equal to its KM for CYP2C19. Inhibitors and some substrates limit the production of luciferin, and decrease measured luminescence.
NCGC Assay Protocol Summary:
Two uL of enzyme and substrate mix (final concentrations: 5nM CYP2C19, 10uM Luciferin-H EGE, 50mM KPO4) were dispensed into a white, solid bottom 1536-well microtiter plate. 23nL of compound was transferred by a pin tool. The plate was incubated at 37C for 10 min. Two uL of an NADPH regeneration solution (Promega supplied reagent) was dispensed and the reaction was allowed to continue for 60 min at 37C. Then the reaction was stopped by reconstituted luciferin detection buffer. After another 20 min of incubation the plate was read on the ViewLux (Perkin Elmer) at 60 sec exposure and 2x2 binning. This protocol was carried out with Promega-Glo reagents and further information can be found at http://www.promega.com/tbs/tb325/tb325.pdf. Data were normalized to the to AC100 inhibition (57uM ketoconazole).
Keywords: P450, CYP2C19, Luciferase, MLSMR, MLSCN, NIH Roadmap, qHTS, NCGC
Consider `COc1cccc(Cn2c(=O)c(-c3ccc(F)cc3)nc3cnc(N4CCOCC4)nc32)c1`, for which the Potency entry was “inactive”.

Take `COc1ncc2ncc(=O)n(Cc3ccc(F)cc3)c2n1`: the Potency is 7.94 µM (active).

As to `COc1ccccc1CNc1ncnc2ccc(-c3ccccc3OC)cc12`, the Potency was 3.16 µM (active).

For the compound `CN(Cc1ccco1)c1ncncc1-c1ccccc1C(F)(F)F`, the Potency is 3.98 µM (active).

As for `COc1cccc(-c2nccc(NCc3ccccc3)n2)c1`, the Potency is 7.94 µM (active).

Regarding `O=C(Oc1ccccc1)N1CCC2(CC1)CN(c1ccncc1)C2`, the Potency was 7.94 µM (active).

As to `CN(C)c1ncnc2ccc(-c3ccccc3C(F)(F)F)cc12`, the Potency is 3.98 µM (active).

Regarding `COc1ccc2[nH]cc(CCNc3nc(-c4cccnc4)nc4ccccc34)c2c1`, the Potency was 0.501 µM (active).

On to `COc1ccc2[nH]cc(CCNc3ccnc(-c4ccc(N(C)C)cc4)n3)c2c1`, for which the Potency is 6.31 µM (active).

For `CN(C)C(=O)c1ccc(-c2nc(N(C)C)c3ccccc3n2)cc1`, the Potency entry was “inactive”.

For the compound `Cc1cccc(CNc2ncnc3ccc(-c4c(C)noc4C)cc23)c1`, the Potency is 5.01 µM (active).

With `Cc1noc(C)c1-c1nccc(Nc2ccc(F)cc2)n1`, the Potency is 3.98 µM (active).

`COc1ccccc1CCn1c(=O)c(-c2cccc(Cl)c2)nc2cncnc21`: the Potency is 0.251 µM (active).

As to `COc1ccccc1CNc1cc(-c2ccccc2OC)ncn1`, the Potency is 1.58 µM (active).

Consider `FC(F)(F)c1ccccc1-c1cc(NCc2cccs2)ncn1`, for which the Potency is 0.794 µM (active).

For the compound `CC1(C)Oc2ccc(C#N)cc2[C@H](N2CCCC2=O)[C@H]1O`, the Potency result was “inactive”.

For `O=c1c(-c2cccs2)nc2cnc(N3CCNCC3)nc2n1Cc1cccs1`, the Potency was 5.01 µM (active).

Take `O=C(Nc1cccc(F)c1)N1CC2(CCN(C(=O)c3ccncc3)CC2)C1`: the Potency result was “inactive”.

For the compound `COc1ccc2[nH]cc(CCNc3ncncc3-c3cccnc3)c2c1`, the Potency was 3.16 µM (active).

Turning to `c1ccc(C(c2ccccc2)N2CCC3(CCNCC3)CC2)cc1`, the Potency is 3.98 µM (active).

`O=C(c1cccc(F)c1)N1CCC2(CCCN(c3cccc(-c4ccccc4)c3)C2)CC1`: the Potency was 7.94 µM (active).

For `COc1ccccc1CNc1nc(-c2ccc3c(c2)OCO3)nc2ccccc12`, the Potency is 3.16 µM (active).

`CS(=O)(=O)Nc1cccc(-c2ccc3ncnc(NCc4cccnc4)c3c2)c1`: the Potency is 0.0501 µM (active).

Take `N#Cc1cccc(NC(=O)N2CC3(CCN(C(=O)c4cc(C(F)(F)F)cc(C(F)(F)F)c4)CC3)C2)c1`: the Potency is 0.631 µM (active).

Take `COc1cccc(-c2cc(NCc3ccc(OC)cc3OC)ncn2)c1`: the Potency is 5.01 µM (active).

With `O=C(c1ccco1)N1CCC2(CCCN(c3ccncc3)C2)CC1`, the Potency entry is “inactive”.

`COc1ccc2[nH]cc(CCNc3ncncc3-c3cccc(NS(C)(=O)=O)c3)c2c1`: the Potency is 5.01 µM (active).

On to `COc1cc(/C=C\c2ccc(OC)cc2OC)cc(OC)c1`, for which the Potency result was “inactive”.

Turning to `Cc1ccccc1-c1nc(-n2ccnc2)c2ccccc2n1`, the Potency is 5.01 µM (active).

For `Cn1cccc1C(=O)N1CCC2(CC1)CN(c1ccncc1)C2`, the Potency was 1.26 µM (active).

`COc1ccccc1CNc1ncnc2ccc(-c3ccc4c(c3)OCO4)cc12`: the Potency was 3.16 µM (active).

`CN(C)c1ccc(-c2cncnc2-n2ccnc2)cc1`: the Potency is 3.98 µM (active).

As for `O=C(Oc1ccccc1)N1CCC[C@@]2(CCN(c3ccccn3)C2)C1`, the Potency was 5.01 µM (active).

Take `Clc1ccccc1-c1nc(NCc2cccs2)c2ccccc2n1`: the Potency is 7.94 µM (active).

Turning to `Cc1noc(C)c1-c1nc(NCCN2CCOCC2)c2ccccc2n1`, the Potency is 7.94 µM (active).

With `O=C(O)/C=C\c1ccc(O)c(O)c1`, the Potency result was “inactive”.

On to `Cc1ccccc1-c1cc(N(C)Cc2ccco2)ncn1`, for which the Potency was 6.31 µM (active).

Regarding `O=c1c(CCc2ccccc2)nc2cncnc2n1Cc1ccccc1Cl`, the Potency is 5.01 µM (active).

As to `COc1cc2c(cc1OC)C(=O)Cc1ccc3c(c1CN(C)CC2)OCO3`, the Potency was 10 µM (active).

For the compound `COc1ccccc1-c1cc(Nc2ccn[nH]2)ncn1`, the Potency was 6.31 µM (active).

Source of the values: PubChem BioAssay (NCATS).
